Binding signal data for 40 sequences are collected here from PMC10812921, “Transcriptional Coactivator BOB1 (OBF1, OCA-B) Modulates the Specificity of DNA Recognition by the POU-Domain Factors OCT1 and OCT2 in a Monomeric Configuration”.

The target in one test is T1, POU2 (OCT2 POU domain) (human, UniProt P09086 175-386).
T1 sequence: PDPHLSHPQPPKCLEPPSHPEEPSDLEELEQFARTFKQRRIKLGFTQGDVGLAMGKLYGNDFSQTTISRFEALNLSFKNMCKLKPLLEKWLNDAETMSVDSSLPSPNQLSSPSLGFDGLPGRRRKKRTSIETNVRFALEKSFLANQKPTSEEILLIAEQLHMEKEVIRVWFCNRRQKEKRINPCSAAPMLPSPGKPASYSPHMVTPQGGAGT
As to the kind of experiment: EMSA-SELEX-seq; no BOB1; 20 mM Tris-HCl pH 7.6, 140 mM NaCl, 10% glycerol, 0.5 mM EDTA, 0.05% Triton X-100, 0.1 mg/mL BSA, 0.1 mg/mL poly(dI-dC), 5 mM DTT, room temperature, 20 min; high values mean tight binding. The following applies: protein: recombinant; dsDNA, one strand shown. The method in brief:
(§1)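 Tagged POU-domain proteins were produced in E. coli BL21, purified under denaturing conditions and renatured before use. They were mixed at 30 ng with 300 ng of a PCR-amplified double-stranded random 35-nt library, with or without 28 ng coactivator protein, in 20 μL Tris–HCl pH 7.6 binding buffer, incubating 20 min at RT. Complexes cut from native 6% PAGE were eluted and PCR-amplified over four rounds, then sequenced by Illumina, with binding preference taken as the percentage of sequenced 8-mers matching a motif pattern.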
A general note: A gel shift assay detects complexes by their altered migration in electrophoresis.
Turning to ACTGGAAG, the binding signal was 0.027 % of ANNNNAAN 8-mers.
The same measure, in the same setting: then AGACTAAC, with 0.0207 % of ANNNNAAN 8-mers; and ATTAGAAA, with 0.106 % of ANNNNAAN 8-mers; and ATTTAAAC, with 0.161 % of ANNNNAAN 8-mers.
As for AAAGTAAT, the binding signal is 0.14 % of ANNNNAAN 8-mers.
On the same count and under the same terms, as for ACCCGAAC, the figure is 0.0109 % of ANNNNAAN 8-mers; as for AAACAAAG, 0.0742 % of ANNNNAAN 8-mers; as for AGTTGAAA, 0.0489 % of ANNNNAAN 8-mers.
Same read-out and setting: as for ATCGCAAG, the figure is 0.0219 % of ANNNNAAN 8-mers; as for AGCACAAC, 0.0132 % of ANNNNAAN 8-mers; as for AATTGAAA, 0.131 % of ANNNNAAN 8-mers.
Regarding ACCGCAAG, the binding signal is 0.0127 % of ANNNNAAN 8-mers.
For ACGCCAAG, the binding signal is 0.0167 % of ANNNNAAN 8-mers.
Take ACAACAAC: the binding signal was 0.0104 % of ANNNNAAN 8-mers.
As for ATCTGAAA, the binding signal is 0.046 % of ANNNNAAN 8-mers.
Same read-out and setting: as for AACGCAAC, the figure is 0.0201 % of ANNNNAAN 8-mers; as for ATCTAAAC, 0.0374 % of ANNNNAAN 8-mers.
On the same count and under the same terms, then ACCGAAAC, with 0.0132 % of ANNNNAAN 8-mers; and ACAGCAAC, with 0.0155 % of ANNNNAAN 8-mers.
Same read-out and setting: as for ACTCCAAA, the figure is 0.0219 % of ANNNNAAN 8-mers.
As to ATCAAAAA, the binding signal was 0.0702 % of ANNNNAAN 8-mers.
In the case of ACCACAAC, the binding signal was 0.0132 % of ANNNNAAN 8-mers.
The same measure, in the same setting: as for AGCTCAAC, the figure is 0.0132 % of ANNNNAAN 8-mers; as for AAATGAAT, 0.273 % of ANNNNAAN 8-mers.
As to AACCCAAG, the binding signal is 0.015 % of ANNNNAAN 8-mers.
The same measure, in the same setting: then AATGAAAC, with 0.0719 % of ANNNNAAN 8-mers; and ACCCCAAG, with 0.0115 % of ANNNNAAN 8-mers; and ACCTCAAG, with 0.0127 % of ANNNNAAN 8-mers.
The same measure, in the same setting: then ACACCAAC, with 0.0127 % of ANNNNAAN 8-mers; and ACGCCAAC, with 0.0115 % of ANNNNAAN 8-mers; and ACCCTAAC, with 0.0121 % of ANNNNAAN 8-mers.
The same measure, in the same setting: as for AGCACAAT, the figure is 0.0311 % of ANNNNAAN 8-mers.
With ACCACAAG, the binding signal was 0.0178 % of ANNNNAAN 8-mers.
Same read-out and setting: then ACTGCAAC, with 0.0155 % of ANNNNAAN 8-mers; and ACCGGAAG, with 0.0127 % of ANNNNAAN 8-mers.

A further test concerns the target POU1 (OCT1 POU domain);BOB1 (OBF1, OCA-B) (human;human, UniProt P14859;Q16633 260-458;1-256, |). The test is described as follows: EMSA-SELEX-seq; with BOB1 (ternary complex band); 20 mM Tris-HCl pH 7.6, 140 mM NaCl, 10% glycerol, 0.5 mM EDTA, 0.05% Triton X-100, 0.1 mg/mL BSA, 0.1 mg/mL poly(dI-dC), 5 mM DTT, room temperature, 20 min; high values mean tight binding. Particulars: protein: recombinant;recombinant; copies: 1;1; dsDNA, one strand shown. The method in brief:
as §1
For ACTGGAAG, the binding signal was 0.0211 % of ANNNNAAN 8-mers.
Regarding AGACTAAC, the binding signal is 0.0156 % of ANNNNAAN 8-mers.
In the case of ATTAGAAA, the binding signal is 0.0738 % of ANNNNAAN 8-mers.
Turning to ATTTAAAC, the binding signal was 0.117 % of ANNNNAAN 8-mers.
Still for that read-out and setting: as for AAAGTAAT, the figure is 0.11 % of ANNNNAAN 8-mers; as for AAACAAAG, 0.165 % of ANNNNAAN 8-mers; as for AGTTGAAA, 0.0531 % of ANNNNAAN 8-mers.
Consider ATCGCAAG, for which the binding signal is 0.023 % of ANNNNAAN 8-mers.
For AATTGAAA, the binding signal is 0.114 % of ANNNNAAN 8-mers.
As for ACCGCAAG, the binding signal was 0.0176 % of ANNNNAAN 8-mers.
In the case of ACAACAAC, the binding signal was 0.0133 % of ANNNNAAN 8-mers.
Still for that read-out and setting: then ATCTGAAA, with 0.0472 % of ANNNNAAN 8-mers; and ATCTAAAC, with 0.0379 % of ANNNNAAN 8-mers.
Regarding ACCGAAAC, the binding signal is 0.0125 % of ANNNNAAN 8-mers.
As for ACAGCAAC, the binding signal is 0.014 % of ANNNNAAN 8-mers.
On to AGCCCAAC, for which the binding signal was 0.0105 % of ANNNNAAN 8-mers.
Same read-out and setting: then ACTCCAAA, with 0.0277 % of ANNNNAAN 8-mers; and ATCAAAAA, with 0.0851 % of ANNNNAAN 8-mers; and AGCTCAAC, with 0.0101 % of ANNNNAAN 8-mers.
On the same count and under the same terms, then AAATGAAT, with 0.181 % of ANNNNAAN 8-mers; and AACCCAAG, with 0.0144 % of ANNNNAAN 8-mers; and AATGAAAC, with 0.0433 % of ANNNNAAN 8-mers.
In the case of ACCCCAAG, the binding signal is 0.0105 % of ANNNNAAN 8-mers.
Same read-out and setting: then ACCCAAAC, with 0.0164 % of ANNNNAAN 8-mers; and ACCTCAAG, with 0.0156 % of ANNNNAAN 8-mers.
Still for that read-out and setting: as for ACACCAAC, the figure is 0.0113 % of ANNNNAAN 8-mers; as for ACCTCAAC, 0.0129 % of ANNNNAAN 8-mers; as for ACGCCAAC, 0.0121 % of ANNNNAAN 8-mers.
For AGCACAAT, the binding signal was 0.0258 % of ANNNNAAN 8-mers.
Same read-out and setting: as for ACCACAAG, the figure is 0.0113 % of ANNNNAAN 8-mers.
In the case of ACTGCAAC, the binding signal is 0.0199 % of ANNNNAAN 8-mers.

In another test the target is T2, POU2 (OCT2 POU domain);BOB1 (OBF1, OCA-B) (human;human, UniProt P09086;Q16633 175-386;1-256, |).
T2 sequence 1: T1 sequence
T2 sequence 2: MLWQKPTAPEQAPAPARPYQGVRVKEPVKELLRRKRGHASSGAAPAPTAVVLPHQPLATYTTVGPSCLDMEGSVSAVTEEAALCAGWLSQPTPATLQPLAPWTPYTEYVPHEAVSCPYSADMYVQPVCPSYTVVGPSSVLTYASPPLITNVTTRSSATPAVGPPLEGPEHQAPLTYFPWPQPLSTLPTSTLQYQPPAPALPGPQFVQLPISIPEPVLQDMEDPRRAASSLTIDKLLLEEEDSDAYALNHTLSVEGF
The description is as above. Particulars: protein: recombinant;recombinant; copies: 1;1; dsDNA, one strand shown. The method, boiled down: as §1
Consider ACTGGAAG, for which the binding signal is 0.0314 % of ANNNNAAN 8-mers.
Still for that read-out and setting: then AGACTAAC, with 0.0198 % of ANNNNAAN 8-mers.
The same measure, in the same setting: then ATTAGAAA, with 0.0892 % of ANNNNAAN 8-mers.
Take ACCGCAAC: the binding signal is 0.0157 % of ANNNNAAN 8-mers.
Turning to ATTTAAAC, the binding signal was 0.109 % of ANNNNAAN 8-mers.
Still for that read-out and setting: then AAAGTAAT, with 0.0941 % of ANNNNAAN 8-mers; and ACCCGAAC, with 0.0132 % of ANNNNAAN 8-mers; and AAACAAAG, with 0.0892 % of ANNNNAAN 8-mers.
Consider AGTTGAAA, for which the binding signal was 0.0512 % of ANNNNAAN 8-mers.
In the case of ATCGCAAG, the binding signal is 0.0206 % of ANNNNAAN 8-mers.
As for AGCACAAC, the binding signal is 0.0124 % of ANNNNAAN 8-mers.
As for AATTGAAA, the binding signal is 0.0817 % of ANNNNAAN 8-mers.
The same measure, in the same setting: as for ACGCCAAG, the figure is 0.014 % of ANNNNAAN 8-mers; as for ACAACAAC, 0.0124 % of ANNNNAAN 8-mers.
Regarding ATCTGAAA, the binding signal is 0.0545 % of ANNNNAAN 8-mers.
Same read-out and setting: as for AACGCAAC, the figure is 0.0182 % of ANNNNAAN 8-mers; as for ATCTAAAC, 0.0495 % of ANNNNAAN 8-mers.
The same measure, in the same setting: then AGCCCAAC, with 0.0124 % of ANNNNAAN 8-mers; and ACTCCAAA, with 0.0149 % of ANNNNAAN 8-mers.
Still for that read-out and setting: then AACCTAAC, with 0.0132 % of ANNNNAAN 8-mers; and ATCAAAAA, with 0.0636 % of ANNNNAAN 8-mers; and AGCTCAAC, with 0.0231 % of ANNNNAAN 8-mers.
In the case of AAATGAAT, the binding signal is 0.239 % of ANNNNAAN 8-mers.
Still for that read-out and setting: as for AATGAAAC, the figure is 0.0487 % of ANNNNAAN 8-mers; as for ACCCAAAC, 0.0107 % of ANNNNAAN 8-mers.
Regarding ACACCAAC, the binding signal is 0.0107 % of ANNNNAAN 8-mers.
Same read-out and setting: then ACCTCAAC, with 0.0107 % of ANNNNAAN 8-mers.
The same measure, in the same setting: then ACCCTAAC, with 0.0157 % of ANNNNAAN 8-mers; and AGCACAAT, with 0.0264 % of ANNNNAAN 8-mers; and ACCGGAAG, with 0.0124 % of ANNNNAAN 8-mers.
